# Test results reported in PubChem BioAssay.
# Unmarked numbers belong to inactive results. Entries that show only a call come without a potency. For some of these results: Potency and affinity values are given separately. Active and inactive are the calls of the source. Unless noted, how the calls were made is not given here.
# Key:
# [1] = antimalarial activity against Dd2 strain (AID 2302;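 active means growth inhibition above 50% at the single 2 µM test dose, taken to imply half-maximal potency below 2 µM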); conditions: P. falciparum Dd2 in RBCs, LDH growth readout, 72 h; at 2 µM; active compounds read high
# [2] = human hepatoma cell viability loss – ATP luminescence, cytotoxicity control for P. falciparum antimalarial project, primary screen (AID 2303;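 active means inhibition above 50%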); conditions: HepG2 viability, 24-48 h, at 10 µM, active compounds read high
# [3] = target: L-lactate dehydrogenase (Plasmodium falciparum (isolate CDC / Honduras)) (UniProt Q27743); assay: PfLDH activity inhibition – cell lysate, 3D7 strain, counter-screen for P. falciparum growth inhibition project (AID 2304); conditions: P. falciparum 3D7 crude extract, LDH APAD/NBT absorbance; at 2 µM; active compounds read high
# [4] = inhibition of 3D7 malaria parasite growth – strain 3D7 (AID 2306); conditions: P. falciparum 3D7 erythrocytic growth, LDH absorbance, 72 h; at 2 µM; active compounds read high
# [5] = target: Calcium-dependent protein kinase 1 (Plasmodium falciparum (isolate 3D7)) (UniProt P62344); assay: PfCDPK1 kinase inhibitors, biochemical, TCAMS library (AID 1159585; cut-off not given, nearly all actives have IC50 up to about 0.98 µM;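 further: inhibitors leave more ATP so luminescence rises with inhibition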); conditions: recombinant PfCDPK1, Kinase-Glo ATP depletion luminescence
# [6] = target: Plasmodium falciparum protein kinase 6 (PK6, PF3D7_1337100) (UniProt Q8IDW1); assay: PfPK6 kinase inhibitors, biochemical, TCAMS library (AID 1159586); conditions: recombinant PfPK6, Kinase-Glo ATP depletion luminescence
# [7] = target: Protein kinase 7 (PK7), Plasmodium falciparum 3D7 (PF3D7_0213400) (UniProt Q7YTF7); assay: inhibition of Plasmodium PK7 catalytic activity – biochemical, TCAMS antimalarial set, Kinase-Glo luminescence (AID 1159587); conditions: recombinant PfPK7, Kinase-Glo ATP depletion luminescence
# [8] = target: Calcium-dependent protein kinase 4 (Plasmodium falciparum (isolate 3D7)) (UniProt Q8IBS5); assay: PfCDPK4 kinase inhibitors, biochemical, TCAMS library (AID 1159588; cut-off not given, nearly all actives have IC50 up to about 0.91 µM); conditions: recombinant PfCDPK4, Kinase-Glo ATP depletion luminescence
# Sequence of Calcium-dependent protein kinase 4 (Plasmodium falciparum (isolate 3D7)) (Q8IBS5 whole entry, looked up): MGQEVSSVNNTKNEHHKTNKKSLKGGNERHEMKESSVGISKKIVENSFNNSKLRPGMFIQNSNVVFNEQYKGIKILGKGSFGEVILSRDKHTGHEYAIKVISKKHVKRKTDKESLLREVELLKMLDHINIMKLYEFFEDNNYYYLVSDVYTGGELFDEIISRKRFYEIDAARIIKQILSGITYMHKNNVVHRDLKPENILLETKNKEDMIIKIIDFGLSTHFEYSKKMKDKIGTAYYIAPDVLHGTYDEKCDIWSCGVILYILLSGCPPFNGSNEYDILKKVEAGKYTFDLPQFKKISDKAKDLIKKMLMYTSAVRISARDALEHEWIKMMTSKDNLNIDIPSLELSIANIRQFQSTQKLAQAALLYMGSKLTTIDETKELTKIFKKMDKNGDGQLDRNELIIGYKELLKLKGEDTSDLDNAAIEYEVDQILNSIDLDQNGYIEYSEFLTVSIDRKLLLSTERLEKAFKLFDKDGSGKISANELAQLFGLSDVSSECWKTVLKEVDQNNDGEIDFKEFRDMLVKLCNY
# Sequence of Calcium-dependent protein kinase 1 (Plasmodium falciparum (isolate 3D7)) (P62344 whole entry, looked up): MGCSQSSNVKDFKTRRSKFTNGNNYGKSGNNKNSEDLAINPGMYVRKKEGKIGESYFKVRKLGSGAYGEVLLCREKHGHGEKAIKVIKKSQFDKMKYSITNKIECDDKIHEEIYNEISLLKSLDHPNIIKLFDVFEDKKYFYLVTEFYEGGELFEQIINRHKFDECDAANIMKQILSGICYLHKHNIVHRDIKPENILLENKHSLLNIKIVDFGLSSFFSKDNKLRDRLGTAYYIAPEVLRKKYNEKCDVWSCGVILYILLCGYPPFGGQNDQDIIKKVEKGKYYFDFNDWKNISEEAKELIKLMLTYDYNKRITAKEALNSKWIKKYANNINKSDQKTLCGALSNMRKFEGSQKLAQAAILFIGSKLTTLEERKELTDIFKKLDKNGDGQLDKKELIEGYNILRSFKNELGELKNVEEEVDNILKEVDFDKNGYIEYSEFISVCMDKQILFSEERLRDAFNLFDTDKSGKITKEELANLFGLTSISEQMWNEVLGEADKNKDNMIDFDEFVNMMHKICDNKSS
# Sequence of Protein kinase 7 (PK7), Plasmodium falciparum 3D7 (PF3D7_0213400) (Q7YTF7 1-343): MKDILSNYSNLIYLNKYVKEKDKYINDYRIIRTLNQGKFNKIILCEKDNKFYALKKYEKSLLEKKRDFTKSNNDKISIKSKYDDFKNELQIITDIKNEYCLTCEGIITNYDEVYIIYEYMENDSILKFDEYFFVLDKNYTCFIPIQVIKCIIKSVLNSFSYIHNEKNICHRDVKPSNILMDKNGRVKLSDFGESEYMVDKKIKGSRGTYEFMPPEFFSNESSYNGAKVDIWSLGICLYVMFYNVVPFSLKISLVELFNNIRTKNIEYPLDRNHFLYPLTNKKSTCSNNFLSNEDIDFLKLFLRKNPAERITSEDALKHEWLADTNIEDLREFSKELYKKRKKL
# Sequence of L-lactate dehydrogenase (Plasmodium falciparum (isolate CDC / Honduras)) (Q27743 whole entry, looked up): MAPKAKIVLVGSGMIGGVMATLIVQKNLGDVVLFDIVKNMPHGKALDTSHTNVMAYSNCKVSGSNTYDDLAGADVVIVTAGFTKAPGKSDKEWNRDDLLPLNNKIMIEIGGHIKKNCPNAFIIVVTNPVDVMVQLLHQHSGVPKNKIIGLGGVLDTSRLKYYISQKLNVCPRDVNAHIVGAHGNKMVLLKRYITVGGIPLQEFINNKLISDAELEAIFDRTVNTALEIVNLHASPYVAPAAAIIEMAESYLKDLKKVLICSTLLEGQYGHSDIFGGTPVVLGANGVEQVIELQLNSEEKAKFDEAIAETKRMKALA
# Sequence of Plasmodium falciparum protein kinase 6 (PK6, PF3D7_1337100) (Q8IDW1 1-305): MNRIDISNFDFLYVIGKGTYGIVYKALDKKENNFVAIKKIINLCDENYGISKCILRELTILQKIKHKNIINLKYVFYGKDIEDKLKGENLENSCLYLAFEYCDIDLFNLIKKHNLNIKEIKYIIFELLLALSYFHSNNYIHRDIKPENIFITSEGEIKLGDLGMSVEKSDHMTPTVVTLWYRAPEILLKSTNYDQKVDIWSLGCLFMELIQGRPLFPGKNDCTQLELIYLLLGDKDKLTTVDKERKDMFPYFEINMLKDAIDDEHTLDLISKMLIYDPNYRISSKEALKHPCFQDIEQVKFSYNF
Compound,growth inhibition [1],inhibition [2],inhibition [3] [%],growth inhibition [4],outcome [5],outcome [6],outcome [7],outcome [8]
NC(=O)c1ccc(C(=O)Nc2cccc(-c3cccc(-c4nc5ccc(C(F)(F)F)cc5[nH]4)c3)c2)cc1,36%,63% (active),-5,100% (active),inactive,inactive,inactive,inactive
c1ccc2[nH]c(-c3ccc(-c4ccc(CN5CCN(c6ccncc6)CC5)cc4)s3)nc2c1,100% (active),25%,-5,101% (active),inactive,inactive,inactive,inactive
CC(C)(C)C1CCC(CC2=C(C(=O)O)c3ccccc3C2=O)CC1 (stereo not drawn),56% (active),-4%,-1,91% (active),inactive,inactive,inactive,inactive
COc1ccc(/C=C/C(=O)Nc2ccc(-c3ccncc3)cc2)cc1CCCN(C)C,86% (active),3%,1,102% (active),inactive,inactive,inactive,inactive
CC(C)CCNc1nc2ccccc2nc1Nc1cccc(C(F)(F)F)c1,99% (active),12%,1,98% (active),inactive,inactive,inactive,inactive
CCN(CC)CCN(Cc1ccc(-c2ccc(C(F)(F)F)cc2)cc1)C(=O)Cn1c(CCc2cccc(F)c2F)nc(=O)c2cc(F)ccc21,45%,15%,0,98% (active),inactive,inactive,inactive,inactive
CN(C)c1ccc(C=C2SC(=N)N(c3nccs3)C2=O)cc1,50% (active),38%,2,97% (active),inactive,inactive,inactive,inactive
CCN(CC(C)O)C(=O)c1ccc(-c2cccc(-c3nc4c(C)cccc4[nH]3)c2)cc1 (stereo not drawn),32%,28%,-2,100% (active),inactive,inactive,inactive,inactive
Fc1ccc2nccc(NN=CC=Cc3ccccc3)c2c1,77% (active),29%,-2,96% (active),inactive,inactive,inactive,inactive
CCn1c(Sc2ccc(C#N)c([N+](=O)[O-])c2)nnc1-c1ccc(OC)cc1,94% (active),-8%,2,98% (active),inactive,inactive,inactive,inactive
Clc1ccc2nnc(-c3c(Cl)cccc3Cl)n2n1,60% (active),29%,-3,96% (active),inactive,inactive,inactive,inactive
COc1ccc(CNC2Cc3ccccc3C2)cc1-c1cccc(S(=O)(=O)NCCN2CCCC2)c1,61% (active),48%,-3,98% (active),inactive,inactive,inactive,inactive
O[C@@H](c1ccccc1)[C@@H]1CN(CCC2C[C@@H]3CC[C@H]2C3)CC[C@@]1(O)c1ccccc1 (stereo partly drawn),99% (active),-1%,-2,97% (active),inactive,inactive,inactive,inactive
CN(Cc1cccc(F)c1)C1CCCN(c2cc(NC(=O)c3ccccc3)ccn2)C1 (stereo not drawn),50% (active),3%,-3,93% (active),inactive,inactive,inactive,inactive
COc1ccc2nccc([C@@H](O)CN3CCC(NCC(=O)Nc4cc(F)cc(F)c4)CC3)c2n1,28%,18%,-8,89% (active),inactive,inactive,inactive,inactive
COc1ccc(NC(=O)/C=C/c2ccccc2Cl)cc1OCCN1CCC(N2CCN(C)CC2)CC1,49%,19%,5,102% (active),inactive,inactive,inactive,inactive
CCCCCCOc1ccccc1C(=O)NCCOc1ccc(Cl)cc1,37%,16%,4,84% (active),inactive,inactive,inactive,inactive
Cc1cc(N[C@@H](CC(C)C)C(=O)Nc2ccccc2)nc(NCCc2ccccc2)n1,87% (active),-4%,-1,100% (active),inactive,inactive,inactive,inactive
CCOC(=O)c1ccc(N2CCN(c3cc(Cl)ccc3C)CC2)c(NC(=O)Nc2ccc(Cl)c(Cl)c2)c1,99% (active),10%,-5,99% (active),inactive,inactive,inactive,inactive
CN1CCN(CCCN(Cc2cccc(-c3ccc(CNCc4ccc5c(c4)OCO5)cc3)c2)C(=O)Nc2ccccc2)CC1,69% (active),39%,4,98% (active),inactive,inactive,inactive,inactive
Cc1[nH]c(C)c(-c2ccc(C(F)(F)F)cc2)c(=O)c1Br,96% (active),-5%,-8,98% (active),inactive,inactive,inactive,inactive

Compound,growth inhibition [1],inhibition [2],inhibition [3] [%],growth inhibition [4],outcome [5],outcome [6],outcome [7],outcome [8]
CCCN1CCN(c2cc(NCC)c3c4c(onc24)-c2ccccc2C3=O)CC1,11%,4%,6,96% (active),inactive,inactive,inactive,inactive
CC(C)CCn1c(Sc2ccc([N+](=O)[O-])cc2C(F)(F)F)nnc1-c1ccccc1Cl,43%,-5%,6,99% (active),inactive,inactive,inactive,inactive
Cc1cc2c(cc1C(F)(F)F)N(C(=O)Nc1cc(OCCN(C)C)cc(C(F)(F)F)c1)CC2,19%,16%,0,101% (active),inactive,inactive,inactive,inactive
O=C(Nc1cccc(CN2CCN(Cc3cccc(O)c3)CC2)c1)c1ccc(Cl)c(Cl)c1,35%,28%,-1,100% (active),inactive,inactive,inactive,inactive
Cc1cc(N[C@@H](CC(C)C)C(=O)NCCc2ccccc2)nc(NCC2CCCCC2)n1,65% (active),19%,-1,97% (active),inactive,inactive,inactive,inactive
Cc1ccc(CNC(=O)[C@H](Cc2ccccc2)Nc2ccnc(NCC3CCCCC3)n2)cc1,61% (active),84% (active),-2,92% (active),inactive,inactive,inactive,inactive
COc1ccc2ccccc2c1CCCCN1CCN(CC(c2ccc(F)cc2)N2CCC2)CC1 (stereo not drawn),51% (active),51% (active),9,98% (active),inactive,inactive,inactive,inactive
CC(C)[C@H](NC(=O)c1c(F)cccc1F)C(=O)Nc1ccc(Cc2nc3ccccc3s2)cc1,72% (active),3%,0,82% (active),inactive,inactive,inactive,inactive
CO/C(=C\C=C\c1cc2cc(Cl)c(Cl)cc2[nH]1)C(=O)NCCCN1CCN(Cc2ccccc2)CC1,65% (active),45%,-2,94% (active),inactive,inactive,inactive,inactive
Cc1cccc2[nH]c(-c3cccc(-c4ccc(NC(=O)c5ccoc5)cc4)c3)nc12,56% (active),65% (active),-5,99% (active),inactive,inactive,inactive,inactive
c1ccc2c(CNc3nc(NCC4CCCCC4)nc4nc[nH]c34)cccc2c1,44%,-2%,-2,89% (active),inactive,inactive,inactive,inactive
O=C(NCC1CCN(CCN2CCc3ccc4c(c3C2)OCO4)CC1)c1ccc(-c2ccc(C(F)(F)F)cc2)cc1,34%,66% (active),-5,93% (active),inactive,inactive,inactive,inactive
CC(=O)Nc1nc(-c2ccccc2)[nH]c1C(N)=O,-2%,10%,4,99% (active),inactive,inactive,inactive,inactive
CCCCCC(C)N=C(Nc1ccc(C#N)cc1O)Nc1ccccc1Br (stereo not drawn),95% (active),2%,-3,98% (active),inactive,inactive,inactive,inactive
CCCCN1CC[C@@H](CCC(O)c2ccnc3ccc(OCCC(C)C)cc23)[C@@H](CC)C1 (stereo partly drawn),90% (active),22%,2,94% (active),inactive,inactive,inactive,inactive
Cc1[nH]cc(Br)c(=O)c1-c1ccc(Oc2ccc(OC(F)(F)F)cc2)cc1,92% (active),22%,-2,96% (active),inactive,inactive,inactive,inactive
CCCC(C)Nc1nc(C)cc(N[C@@H](Cc2ccccc2)C(=O)Nc2ccc(OC)cc2)n1 (stereo partly drawn),72% (active),24%,-1,100% (active),inactive,inactive,inactive,inactive
CO/C(=C\C=C\c1cc2cc(Cl)c(Cl)cc2[nH]1)C(=O)NCCCN(C)CCN(C)c1ccccc1,59% (active),38%,0,96% (active),inactive,inactive,inactive,inactive
CNc1ccc(CNCc2ccc(-c3ccc(-c4nc5ccc(F)cc5[nH]4)cc3)cc2)cc1,95% (active),38%,-5,101% (active),inactive,inactive,inactive,inactive
COc1c(C2CCN(CCCCNC(=O)c3ccc(-c4ccc(C#N)cc4)nc3)CC2)ccc2c1CCCC2,67% (active),54% (active),-2,95% (active),inactive,inactive,inactive,inactive
